Inconclusive results are not listed. Calls of active or inactive are those of the source. Unless noted, calls come from the whole dose curve; as a rule, active = well fitted curve in either direction with a large enough effect (not every such curve was filed as active); inconclusive = small, poorly fitted or top-dose-only effect, or another doubt; inactive = flat fitted curve, though single readings scatter.
Experiments:
[1] = AP1 Signaling Pathway (AID 357); settings: ME-180 AP-1-bla reporter, EGF-induced, beta-lactamase ratio, 5 h; at 7.69 µM (top of the series) unless noted;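 note: ME-180 reporter cells stimulated with EGF at its EC50 level; % is set by controls: 0 for no effect and ±100 for the full control effect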
How it was run: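 A ratiometric CCF4 readout (405 nm excitation; 460 and 530 nm emission) quantified AP-1-driven beta-lactamase in ME-180 cells after 5 h with compound and EC50 EGF; AC50 values were derived for activators and inhibitors.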

[2] = molecular target: Cytochrome P450 1A2 (Homo sapiens) (UniProt P05177); assay: p450-cyp1a2 (AID 410; calls by dose curve; note: potency is the fitted concentration of half-maximal effect;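 for activity change, negative = inhibition: -100% = full effect of reference inhibitor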)
Chain of Cytochrome P450 1A2 (Homo sapiens) (P05177 whole entry, looked up): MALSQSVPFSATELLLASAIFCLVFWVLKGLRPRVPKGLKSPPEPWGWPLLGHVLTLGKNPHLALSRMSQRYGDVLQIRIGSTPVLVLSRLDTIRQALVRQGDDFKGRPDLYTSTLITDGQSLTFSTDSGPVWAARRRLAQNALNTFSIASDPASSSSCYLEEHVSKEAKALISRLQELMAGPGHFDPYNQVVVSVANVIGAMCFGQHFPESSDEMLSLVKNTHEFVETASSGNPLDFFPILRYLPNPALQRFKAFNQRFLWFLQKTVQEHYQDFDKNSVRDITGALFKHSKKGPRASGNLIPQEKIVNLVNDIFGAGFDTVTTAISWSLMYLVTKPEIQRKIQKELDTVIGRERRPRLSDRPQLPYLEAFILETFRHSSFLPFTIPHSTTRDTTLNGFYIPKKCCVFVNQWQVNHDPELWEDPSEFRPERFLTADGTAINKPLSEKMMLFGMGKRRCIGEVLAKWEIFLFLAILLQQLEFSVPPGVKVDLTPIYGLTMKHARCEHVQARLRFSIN
How it was run: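 Luminescent demethylation readout: Luciferin-ME (100uM, equal to Km) turned over by 20nM CYP1A2 for 60 min at room temperature after NADPH regeneration addition, following 10 min compound preincubation. Normalization used 57 uM furafylline as full inhibition.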

[3] = NFAT Signaling Pathway (AID 444); settings: Jurkat NFAT-bla M1, carbachol, beta-lactamase ratio, 5 h; at 7.69 µM (top of the series) unless noted;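 note: carbachol stimulus at about its EC50 of 1 µM final; % is set by controls: 0 for no effect and ±100 for the full control effect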
How it was run: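 Jurkat cells with NFAT-driven β-lactamase reporter and co-expressed M1 receptor, stimulated with carbachol (final 1 uM, ~EC50), compound titration, 5 h at 37 °C. CCF4 loaded 1 h at RT; 460/530 nm ratio gave %activity and AC50.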

[4] = Stat Signaling Pathway (AID 446); settings: ME-180 (cervical carcinoma) SIE beta-lactamase reporter, IL-6 stimulated, 5 h; at 7.69 µM (top of the series) unless noted;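 note: ME-180 cervical cancer cells given 40 pM IL-6 alongside compound; SIE-controlled beta-lactamase reporter measured as 460/530 nm FRET emission ratio; % is set by controls: 0 for no effect and ±100 for the full control effect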
How it was run: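 Overnight-plated ME-180 cells bearing a STAT Inducible Element beta-lactamase reporter; 5 h co-exposure to compound and 40 pM IL-6; values normalized to 300 pM IL-6 and 125 nM JAK inhibitor controls.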

[5] = molecular target: Glucocorticoid receptor (Homo sapiens) (UniProt P04150); assay: GR-GFP Redistribution (AID 450;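 active = compounds whose dose series gives a full or clear partial fitted curve of increased nuclear translocation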; note: potency is the fitted concentration of half-maximal effect); settings: U2OS GR-GFP nuclear translocation, laser cytometry, 2 h
Chain of Glucocorticoid receptor (Homo sapiens) (P04150 whole entry, looked up, the tested form may be a part): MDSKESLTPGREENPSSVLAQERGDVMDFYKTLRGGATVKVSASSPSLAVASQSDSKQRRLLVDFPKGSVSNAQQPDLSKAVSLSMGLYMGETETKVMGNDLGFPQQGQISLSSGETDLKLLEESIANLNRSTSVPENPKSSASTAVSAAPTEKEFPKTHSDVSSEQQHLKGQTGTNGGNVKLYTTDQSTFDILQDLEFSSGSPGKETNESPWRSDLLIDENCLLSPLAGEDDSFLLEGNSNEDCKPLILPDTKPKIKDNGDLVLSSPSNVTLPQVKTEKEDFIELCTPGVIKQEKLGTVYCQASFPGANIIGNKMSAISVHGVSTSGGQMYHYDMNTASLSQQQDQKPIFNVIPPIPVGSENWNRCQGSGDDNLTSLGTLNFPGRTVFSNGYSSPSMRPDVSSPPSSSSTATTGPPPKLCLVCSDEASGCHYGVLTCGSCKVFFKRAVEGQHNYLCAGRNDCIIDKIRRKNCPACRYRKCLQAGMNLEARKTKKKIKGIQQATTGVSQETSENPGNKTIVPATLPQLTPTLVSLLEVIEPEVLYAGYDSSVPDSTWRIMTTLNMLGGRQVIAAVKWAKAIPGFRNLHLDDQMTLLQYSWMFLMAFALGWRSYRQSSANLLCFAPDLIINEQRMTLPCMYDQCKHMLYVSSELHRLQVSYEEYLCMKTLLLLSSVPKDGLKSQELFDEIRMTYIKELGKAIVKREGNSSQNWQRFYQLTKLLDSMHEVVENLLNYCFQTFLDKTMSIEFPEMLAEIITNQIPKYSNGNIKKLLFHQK

[6] = molecular target: Glucocorticoid receptor (Homo sapiens) (UniProt P04150); assay: GR-EFC Redistribution (AID 451; calls by dose curve; note: potency is the fitted concentration of half-maximal effect); settings: CHO-K1 GR-EFC translocation, beta-gal luminescence, 2 h
How it was run: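 CHO-K1 cells expressing nuclear EA and GR-ED fragments of b-gal; compounds titrated up to 46 uM final, 2 h at 37 C. GR nuclear translocation read as complemented b-gal luminescence after 1 h RT detection.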

[7] = molecular target: Mitogen-activated protein kinase 10 (Mus musculus) (UniProt Q61831); assay: JNK3 AlphaScreen Assay (AID 530);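 note: kinase came from lysate of stimulated human HepG2 cells; signal reports phosphorylation of biotinylated GST-cJun 1-79 at Ser73 with 10 µM ATP; % is set by controls: 0 for no effect and ±100 for the full control effect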
How it was run: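 Activity was read by AlphaScreen after JNK3-containing HepG2 lysate (cytokine pre-activated) phosphorylated biotinylated GST-cJun with 10 uM ATP at room temperature. Phospho-Ser73 cJun antibody with Protein-A acceptor beads provided detection.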

[8] = molecular target: 3',5'-cyclic-AMP phosphodiesterase 4B (Homo sapiens) (UniProt Q07343); assay: qHTS Assay for Inhibitors of PDE-IV (AID 607; active = well fitted activation curve with a large enough effect in the main read-out, with a control signal flat, not every such curve was filed as active; note: % of control where 0% means no effect)
Chain of 3',5'-cyclic-AMP phosphodiesterase 4B (Homo sapiens) (Q07343 whole entry, looked up): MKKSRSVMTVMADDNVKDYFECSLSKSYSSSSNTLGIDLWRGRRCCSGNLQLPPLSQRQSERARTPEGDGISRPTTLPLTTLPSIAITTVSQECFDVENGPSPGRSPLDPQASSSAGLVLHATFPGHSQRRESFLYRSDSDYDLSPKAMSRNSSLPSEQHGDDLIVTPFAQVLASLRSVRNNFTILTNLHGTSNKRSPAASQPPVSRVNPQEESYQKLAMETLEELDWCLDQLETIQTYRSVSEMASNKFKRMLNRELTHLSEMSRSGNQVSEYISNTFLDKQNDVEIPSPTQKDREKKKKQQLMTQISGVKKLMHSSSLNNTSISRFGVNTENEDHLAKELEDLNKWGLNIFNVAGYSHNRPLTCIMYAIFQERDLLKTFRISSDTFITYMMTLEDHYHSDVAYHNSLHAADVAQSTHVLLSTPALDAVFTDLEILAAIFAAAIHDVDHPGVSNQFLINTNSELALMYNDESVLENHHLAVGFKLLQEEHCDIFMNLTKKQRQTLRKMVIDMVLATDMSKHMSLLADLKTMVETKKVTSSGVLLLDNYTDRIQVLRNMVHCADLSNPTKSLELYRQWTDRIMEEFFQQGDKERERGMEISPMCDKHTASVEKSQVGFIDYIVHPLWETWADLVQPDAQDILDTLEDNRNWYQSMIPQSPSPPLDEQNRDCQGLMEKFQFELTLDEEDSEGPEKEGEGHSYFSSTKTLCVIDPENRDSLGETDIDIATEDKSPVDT
How it was run: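 Live HEK293 cells with a modified cyclic nucleotide-gated (CNG) channel report intracellular cAMP via membrane-potential dye fluorescence (ex 535/em 590 nm). Endogenous PDE-IV was targeted. Compounds were tested at up to 22.9 uM final; RO 20-1724 100 uM served as control.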

[9] = molecular target: Cytochrome P450 3A4 (Homo sapiens) (UniProt P08684); assay: qHTS Assay for Activators of Cytochrome P450 3A4 (AID 885; active = well fitted curve in the direction sought with a large enough effect; an effect the other way counts as inactive or inconclusive; note: nearly all actives have a fitted effect of over 65% in size)
Chain of Cytochrome P450 3A4 (Homo sapiens) (P08684 whole entry, looked up): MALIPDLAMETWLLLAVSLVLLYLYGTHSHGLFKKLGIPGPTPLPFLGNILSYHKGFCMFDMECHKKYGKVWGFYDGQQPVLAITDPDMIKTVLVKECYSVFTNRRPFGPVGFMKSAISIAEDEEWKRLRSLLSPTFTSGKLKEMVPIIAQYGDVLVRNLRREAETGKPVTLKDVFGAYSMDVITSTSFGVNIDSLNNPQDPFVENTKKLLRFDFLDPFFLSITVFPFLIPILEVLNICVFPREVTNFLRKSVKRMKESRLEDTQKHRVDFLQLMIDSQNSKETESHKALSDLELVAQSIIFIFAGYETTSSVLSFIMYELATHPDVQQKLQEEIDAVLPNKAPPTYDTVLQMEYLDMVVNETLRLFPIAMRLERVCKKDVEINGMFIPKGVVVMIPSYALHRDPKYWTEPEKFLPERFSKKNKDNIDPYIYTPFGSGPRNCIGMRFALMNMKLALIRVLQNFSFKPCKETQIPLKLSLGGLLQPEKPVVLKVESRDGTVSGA
How it was run: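 Using 20nM recombinant human CYP3A4 in potassium phosphate (200mM), substrate Luciferin-PPXE at 25uM, luminescent luciferin detection followed a 60-min RT NADPH reaction; data scaled to 57 uM ketoconazole.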

[10] = molecular target: Cytochrome P450 2D6 (Homo sapiens) (UniProt P10635); assay: qHTS Assay for Inhibitors and Substrates of Cytochrome P450 2D6 (AID 891; active = well fitted curve in the direction sought with a large enough effect; an effect the other way counts as inactive or inconclusive; note: nearly all actives have a fitted effect of over 60% in size; note: potency is the fitted concentration of half-maximal effect)
Chain of Cytochrome P450 2D6 (Homo sapiens) (P10635 whole entry, looked up): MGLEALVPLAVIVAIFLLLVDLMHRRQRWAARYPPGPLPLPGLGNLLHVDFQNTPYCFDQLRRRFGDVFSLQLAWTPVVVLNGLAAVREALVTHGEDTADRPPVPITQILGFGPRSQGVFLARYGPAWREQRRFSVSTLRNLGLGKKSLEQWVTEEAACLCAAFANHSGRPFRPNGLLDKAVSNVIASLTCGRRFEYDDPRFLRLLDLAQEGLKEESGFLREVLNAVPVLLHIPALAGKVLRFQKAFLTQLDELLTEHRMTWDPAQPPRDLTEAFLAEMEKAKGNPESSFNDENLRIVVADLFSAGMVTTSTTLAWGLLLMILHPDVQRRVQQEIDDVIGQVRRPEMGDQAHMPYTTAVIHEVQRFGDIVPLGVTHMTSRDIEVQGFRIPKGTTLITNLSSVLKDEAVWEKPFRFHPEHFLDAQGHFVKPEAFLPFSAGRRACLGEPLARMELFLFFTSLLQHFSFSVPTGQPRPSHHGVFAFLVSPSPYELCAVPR
How it was run: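 Luminescent read-out of luciferin formed by 5 nM human CYP2D6 demethylating 30 uM Luciferin-ME EGE (Km level) over 60 min at room temperature after NADPH regeneration addition. Data normalized to full inhibition by 1.43 uM quinidine.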

[11] = molecular target: Cytochrome P450 2C19 (Homo sapiens) (UniProt P33261); assay: qHTS Assay for Inhibitors and Substrates of Cytochrome P450 2C19 (AID 899; active = well fitted curve in the direction sought with a large enough effect; an effect the other way counts as inactive or inconclusive; note: nearly all actives have a fitted effect of over 60% in size; note: potency is the fitted concentration of half-maximal effect)
Chain of Cytochrome P450 2C19 (Homo sapiens) (P33261 whole entry, looked up): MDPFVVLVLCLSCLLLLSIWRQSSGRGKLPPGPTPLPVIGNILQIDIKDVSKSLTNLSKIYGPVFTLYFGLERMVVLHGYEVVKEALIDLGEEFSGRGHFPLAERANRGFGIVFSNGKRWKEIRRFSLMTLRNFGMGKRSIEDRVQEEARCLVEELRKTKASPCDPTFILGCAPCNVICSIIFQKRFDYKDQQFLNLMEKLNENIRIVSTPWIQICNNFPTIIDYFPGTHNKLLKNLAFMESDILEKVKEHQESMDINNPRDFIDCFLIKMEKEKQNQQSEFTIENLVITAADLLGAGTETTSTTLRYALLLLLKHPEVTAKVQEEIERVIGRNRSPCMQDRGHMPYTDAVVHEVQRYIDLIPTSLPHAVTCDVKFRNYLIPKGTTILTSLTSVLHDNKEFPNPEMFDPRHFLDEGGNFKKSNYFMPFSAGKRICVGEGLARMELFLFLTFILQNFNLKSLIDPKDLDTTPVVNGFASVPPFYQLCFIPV
How it was run: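 Luminescent read-out of luciferin formed from Luciferin-H EGE (10uM, equal to KM). Enzyme 5nM in 50mM KPO4; compound added, 10 min at 37C, then NADPH regenerating system for 60 min at 37C. Full inhibition defined by 57uM ketoconazole.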

[12] = molecular target: Cytochrome P450 2C9 (Homo sapiens) (UniProt P11712); assay: qHTS Assay for Inhibitors and Substrates of Cytochrome P450 2C9 (AID 883; active = well fitted curve in the direction sought with a large enough effect; an effect the other way counts as inactive or inconclusive; note: % is set by controls: 0 for no effect and ±100 for the full control effect; nearly all actives have a fitted effect of over 60% in size)
How it was run: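 10nM CYP2C9 + 100uM Luciferin-H (=KM), 25mM KPO4; cpd 10 min 37C; NADPH regen, 60 min 37C; stop/detect with P450 Glo-Buffer 20 min; luminescence. Norm. to 57uM sulphaphenazole as full inhibition.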

[13] = molecular target: Guanine nucleotide-binding protein G(i) subunit alpha-1 (Homo sapiens) (UniProt P63096); assay: qHTS Assay for Inhibitors of RGS12 GoLoco Motif Activity (Green Fluorophore) (AID 879; active = well fitted curve in the direction sought with a large enough effect; an effect the other way counts as inactive or inconclusive;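 note: 0% = labeled peptide with Gαi1 and full inhibition = labeled peptide alone without protein; negative values mean loss of peptide binding seen as reduced polarization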)
How it was run: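 A drop in FITC polarization marked displacement of the FITC-tagged RGS12 GoLoco peptide (10 nM) from Gαi1 (50 nM). Compounds were incubated 10 min at room temperature in Tris pH 7.5 buffer containing 150 mM NaCl, 0.1 mM GDP and 0.05% NP40; unlabeled peptide titration served as control.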

[14] = molecular target: Pyruvate kinase (Leishmania mexicana) (UniProt Q27686); assay: qHTS Validation Assay for Inhibitors of Leishmania Mexicana Pyruvate Kinase (AID 945; active = well fitted curve in the direction sought with a large enough effect; an effect the other way counts as inactive or inconclusive;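 note: 0% = DMSO only neutral control wells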)
Chain of Pyruvate kinase (Leishmania mexicana) (Q27686 2-499 E452W): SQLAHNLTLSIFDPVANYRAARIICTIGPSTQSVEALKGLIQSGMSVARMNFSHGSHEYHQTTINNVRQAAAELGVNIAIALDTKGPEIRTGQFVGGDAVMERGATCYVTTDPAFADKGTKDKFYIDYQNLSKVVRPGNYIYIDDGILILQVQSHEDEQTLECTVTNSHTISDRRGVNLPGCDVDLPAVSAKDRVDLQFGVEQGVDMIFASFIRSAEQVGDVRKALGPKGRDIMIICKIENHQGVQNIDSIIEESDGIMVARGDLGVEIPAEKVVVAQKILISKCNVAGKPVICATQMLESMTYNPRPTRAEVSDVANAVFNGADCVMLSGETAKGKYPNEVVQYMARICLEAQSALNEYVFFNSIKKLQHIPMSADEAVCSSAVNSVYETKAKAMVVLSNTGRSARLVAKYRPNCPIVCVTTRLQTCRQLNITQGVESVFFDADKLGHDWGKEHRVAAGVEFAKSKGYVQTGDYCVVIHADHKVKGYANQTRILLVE
How it was run: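 qHTS eight-point titrations against 0.2 nM LmPYK (E451W) in imidazole buffer pH 7.2 with 0.5 mM PEP, 0.1 mM ADP; 1 h, room temperature. Readout: PKLight luminescence, normalized to neutral DMSO wells.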

[15] = molecular target: Pyruvate kinase PKM (Homo sapiens) (UniProt P14618); assay: qHTS Assay for Activators of Human Muscle Pyruvate Kinase (AID 954; active = well fitted curve in the direction sought with a large enough effect, not every such curve was filed as active;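 note: 0% = uninhibited enzyme and -100% = no enzyme or full thiadiazolimine inhibition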)
Chain of Pyruvate kinase PKM (Homo sapiens) (P14618 whole entry, looked up): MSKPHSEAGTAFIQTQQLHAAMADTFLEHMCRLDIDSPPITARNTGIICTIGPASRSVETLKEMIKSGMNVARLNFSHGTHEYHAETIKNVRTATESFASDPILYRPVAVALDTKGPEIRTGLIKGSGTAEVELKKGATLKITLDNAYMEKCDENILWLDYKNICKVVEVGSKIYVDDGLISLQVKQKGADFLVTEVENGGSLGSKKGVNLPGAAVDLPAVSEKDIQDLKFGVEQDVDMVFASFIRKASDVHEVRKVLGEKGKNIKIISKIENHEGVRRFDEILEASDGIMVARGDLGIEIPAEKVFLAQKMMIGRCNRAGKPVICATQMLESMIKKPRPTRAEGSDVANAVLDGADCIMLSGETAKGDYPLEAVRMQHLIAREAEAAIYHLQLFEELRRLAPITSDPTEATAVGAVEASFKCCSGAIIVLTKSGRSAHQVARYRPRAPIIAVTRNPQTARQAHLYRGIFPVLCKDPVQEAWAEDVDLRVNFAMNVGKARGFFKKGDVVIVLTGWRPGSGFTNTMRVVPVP
How it was run: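 Screening used highly purified human pyruvate kinase M2 under submaximal activity, with PEP at its Km and ADP below Km. After an hour at room temperature, ATP was read by luciferase luminescence.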

[16] = molecular target: Alpha-galactosidase A (Homo sapiens) (UniProt P06280); assay: Counterscreen for Glucocerebrosidase Inhibitors: qHTS Assay for Human alpha-Galactosidase at pH 4.5 (AID 992; active = well fitted curve in the direction sought with a large enough effect; an effect the other way counts as inactive or inconclusive; note: 0% is about no effect)
Chain of Alpha-galactosidase A (Homo sapiens) (P06280 whole entry, looked up): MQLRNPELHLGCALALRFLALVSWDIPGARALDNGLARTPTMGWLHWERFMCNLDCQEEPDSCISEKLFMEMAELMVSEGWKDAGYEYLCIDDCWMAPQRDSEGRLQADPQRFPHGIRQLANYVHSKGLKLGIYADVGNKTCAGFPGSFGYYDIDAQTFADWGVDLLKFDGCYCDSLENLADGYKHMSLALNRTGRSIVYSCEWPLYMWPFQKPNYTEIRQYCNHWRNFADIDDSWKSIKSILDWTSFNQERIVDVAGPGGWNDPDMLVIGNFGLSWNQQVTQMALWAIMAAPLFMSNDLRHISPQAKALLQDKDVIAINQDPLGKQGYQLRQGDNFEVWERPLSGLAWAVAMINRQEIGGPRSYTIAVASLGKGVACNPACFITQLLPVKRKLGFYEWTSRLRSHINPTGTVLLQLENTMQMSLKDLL
How it was run: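 Each compound is preincubated briefly with 2 nM enzyme before substrate addition (80 uM); plates then sit 20 min at ambient temperature, are quenched with 1M NaOH/1M glycine, and read fluorometrically.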

[17] = molecular target: alpha-glucosidase (Oryza sativa, rice) (UniProt Q653V4); assay: Counterscreen for Glucocerebrosidase Inhibitors: qHTS Assay for Rice alpha-Glucosidase at pH 5.0 (AID 997; active = well fitted curve in the direction sought with a large enough effect; an effect the other way counts as inactive or inconclusive;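 note: 0% = full activity with enzyme and -100% = basal without enzyme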)
How it was run: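 Endpoint fluorogenic assay at pH 5.0: compounds (0.7 nM to 77 uM) titrated against 4 nM rice enzyme and 400 uM 4-MU-alpha-glucoside for 20 min at room temperature; NaOH/glycine stop, read ex 365/em 440 nm, Hill-fitted AC50.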

[18] = molecular target: Muscarinic acetylcholine receptor M1 (Rattus norvegicus) (UniProt P08482); assay: qHTS Assay for Antagonists of Acetylcholine Muscarinic M1 Receptor: Kinetic Measurement of Intracellular Calcium Response (AID 943; active = well fitted curve in the direction sought with a large enough effect; an effect the other way counts as inactive or inconclusive;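 note: Fluo-4 calcium signal as peak divided by basal fluorescence over 4 min; nearly all actives have a fitted effect of over 75% in size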)
How it was run: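 Antagonism measured as reduction of carbachol-evoked (EC80, 100 nM final) calcium flux in rat M1-CHO cells after 10 min compound exposure. Fluo-4 signal read kinetically; ratio of maximal to basal fluorescence.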

[19] = molecular target: Muscarinic acetylcholine receptor M1 (Rattus norvegicus) (UniProt P08482); assay: qHTS Assay for Antagonists of Acetylcholine Muscarinic M1 Receptor: Measurement of IP-One Response (AID 944; active = well fitted curve in the direction sought with a large enough effect; an effect the other way counts as inactive or inconclusive; note: nearly all actives have a fitted effect of over 75% in size)
How it was run: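 IP1 accumulation measured via TR-FRET between d2-IP1 and Eu-cryptate anti-IP1 antibody after carbachol (200 nM, EC80) stimulation for 30 min; rat M1-transfected CHO cells received compound 10 min before agonist.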

CN(CCc1ccccn1)c1ccc2c(c1)Cc1ccccc1-2
active: Potency [2] 631 nM | Potency [10] 3.16 µM | Potency [11] 794 nM
inactive: activity change, negative = inhibition [1] -10.1% | activity change, negative = inhibition [3] -13.8% | activity, negative = inhibition [4] 7.42% | Potency [5] > 46 µM | Potency [6] > 9.22 µM | Potency [7] | Potency [8] | Potency [9]

CCN1/C(=C\C(C)=O)Sc2ccc(OC)cc21
active: Potency [2] 631 nM
inactive: activity change, negative = inhibition [1] -18.4% [at 38 µM] | activity change, negative = inhibition [3] 10.3% [at 38 µM] | activity, negative = inhibition [4] 2.84% [at 38 µM] | Potency [5] > 46 µM | Potency [6] > 46 µM | Potency [7] | Potency [8] | Potency [12] | Potency [10] | Potency [11]

C[C@]12C=CC(=O)C=C1CC[C@@H]1[C@H]3C[C@@H](O)[C@](O)(C(=O)CO)[C@]3(C)C[C@H](O)[C@]12F
active: Potency [5] 0.223 µM | Potency [6] 0.273 µM
inactive: activity change, negative = inhibition [1] -12.2% [at 38 µM] | Potency [2] | activity change, negative = inhibition [3] -3.19% [at 38 µM] | activity, negative = inhibition [4] -15.9% [at 38 µM] | Potency [7] | Potency [8] | Potency [10]

CN(Cc1cc(C(C)(C)C)cc(Br)c1O)Cc1cc(C(C)(C)C)cc(Br)c1O
inactive: activity change, negative = inhibition [1] -2.5% | activity change, negative = inhibition [3] 11.8% | activity, negative = inhibition [4] 7.17% | Potency [5] > 46 µM | Potency [6] > 9.22 µM | Potency [7] | Potency [8]
active: Potency [2] 3160 nM | Potency [11] 3160 nM

CN1CCc2c(cc(O)c(O)c2Cl)[C@H](c2cccc(Cl)c2)C1
inactive: activity change, negative = inhibition [1] 26% [at 38 µM] | Potency [2] | activity change, negative = inhibition [3] -25.3% [at 38 µM] | activity, negative = inhibition [4] -20% [at 38 µM] | Potency [5] > 46 µM | Potency [6] > 46 µM | Potency [7] | Potency [8] | outcome [13] | outcome [14] | outcome [15] | outcome [16] | Potency [17]

ON(CCc1ccccn1)Cc1ccccc1
inactive: activity change, negative = inhibition [1] -1.79% | activity change, negative = inhibition [3] 10.2% | activity, negative = inhibition [4] -0.0119% | Potency [5] > 46 µM | Potency [6] > 9.22 µM | Potency [7] | Potency [8] | Potency [9]
active: Potency [2] 2510 nM

NNC(=O)CNc1cccc(Br)c1
active: Potency [2] 501 nM
inactive: activity change, negative = inhibition [1] -0.367% | activity change, negative = inhibition [3] -6.61% | activity, negative = inhibition [4] -6.81% | Potency [5] > 46 µM | Potency [6] > 9.22 µM | Potency [7] | Potency [8] | Potency [9]

Nc1nc(Nc2ccccc2)nc2c1ncn2[C@@H]1O[C@@H](CO)[C@H](O)[C@@H]1O
inactive: activity change, negative = inhibition [1] -5.61% [at 38 µM] | activity change, negative = inhibition [3] -0.881% [at 38 µM] | activity, negative = inhibition [4] 0.406% [at 38 µM] | Potency [5] > 46 µM | Potency [6] > 46 µM | Potency [7] | Potency [8] | outcome [13] | Potency [18] | Potency [19] | outcome [14] | outcome [15] | outcome [16] | Potency [17]
active: Potency [2] 31600 nM

Reference: PubChem BioAssay (NCATS)
